Values without a mark were called inactive. Results filed as inconclusive are left out. Calls of active or inactive are those of the source. Unless noted, the call rests on the fitted dose curve.

The results in this text go back to PubChem BioAssay (Tox21).

Experiment [1] in a line: Nuclear factor erythroid 2-related factor 2/antioxidant responsive element (Nrf2/ARE) small molecule agonists: qHTS cell viability counter screen in human keratinocytes (AID 1919968; active means well fitted curve in the direction sought with a large enough effect in the repeat runs; an effect the other way counts as inactive or inconclusive; further: nearly all actives have a fitted effect of over 55% in size). In outline: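 Viability counter-screen: KeratinoSens reporter cells, DMSO-delivered compounds, 23 h at 37 C, CellTiter-Fluor fluorescence.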
Experiment [2] can be described thus: Nuclear factor erythroid 2-related factor 2/antioxidant responsive element (Nrf2/ARE) small molecule agonists: luciferase reporter gene qHTS assay in human keratinocytes (AID 1919969). Further: nearly all actives have a fitted effect of over 35% in size. Further: potency means the concentration at half of the fitted maximal effect. A general note: In a reporter assay the amount or activity of a reporter protein is the signal.
Experiment [3] concerns the target Gonadotropin-releasing hormone receptor (Homo sapiens) (UniProt P30968). The experiment is described as follows: Human gonadotropin-releasing hormone receptor (GnRHR) small molecule agonists, calcium flux assay in GnRHR-HEK293 cells (AID 1920063). Further: nearly all actives have a fitted effect of over 35% in size. In outline: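 Tox21-format agonist screen using human GnRHR-expressing HEK293 cells and a fluorescent calcium dye; kinetic 3-min fluorescence reading after compound addition, 15-point concentration series run in triplicate.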
(In general: Calcium flux is commonly read through the fluorescence of an indicator in the cells.)

Experiment [4] concerns the target KiSS-1 receptor (Homo sapiens) (UniProt Q969F8). The experiment is described as follows: Human kisspeptin (KISS1R) small molecule agonists, calcium flux assay in KISS1R-HEK293 cells (AID 1920064; active means well fitted curve in the direction sought with a large enough effect in the repeat runs; an effect the other way counts as inactive or inconclusive). In outline:
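Intracellular calcium mobilization in KISS1R-HEK293 cells was recorded by fluorescence (Ex/Em 480/540) for 3 min following compound addition to cells pre-loaded 1 h with calcium dye.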

Experiment [5] in a line: G protein-coupled receptor (GPCR) small molecule agonists, calcium flux assay: HEK293 wild type cell line counter screen (AID 1920065). In outline:
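In this agonist-mode screen, ATP is the positive control and DMSO the vehicle. Cells grow 18 h before a 1 h dye incubation at 37 C; signal is taken at Ex/Em 480/540 over 3 min.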

A short description of experiment [6]: p53 small molecule agonists, cell-based qHTS assay with rat liver microsomes (AID 1963578). In outline:
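Rat liver microsome activation: microsomes 0.5 mg/mL, NADPH 0.5 mg/mL final; p53RE-bla cells, 16 h 37 C; LiveBLAzer readout, 2 h RT dark.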
A general note: qHTS replaces the single test concentration by a dilution series.

Experiment [7] addresses Beta-2 adrenergic receptor (Homo sapiens) (UniProt P07550). The experiment can be described thus: Adrenergic beta2 receptor (ADRB2) small molecule agonists, cell-based qHTS assay (AID 1963593).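 Further: CHO cells stably overexpressing human ADRB2.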 In outline: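 CHO cells stably over-expressing ADRB2 were plated overnight at 37C, then dosed with compounds plus a stimulation mix containing 100uM IBMX and 25uM Ro-20-1724 for 0.5hr at room temperature. cAMP was measured by HTRF competition, 1hr.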

The target in experiment [8] is D(2) dopamine receptor (Homo sapiens) (UniProt P14416). The experiment is described as follows: Dopamine D2 receptor (DRD2) small molecule antagonists, cell-based qHTS assay (AID 1963595; active means well fitted inhibition curve with a large enough effect in the signal ratio in the repeat runs, with a control signal flat; the % refers to the signal ratio). In a few lines: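 HEK293 cells stably expressing DRD2, preincubated with 0.1 mM Ro20-1724 and compounds 10 min, were stimulated with 200 nM NKH477 plus 12 nM quinpirole for 30 min at room temperature; cAMP measured by HTRF (665/620 nm).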
D(2) dopamine receptor (Homo sapiens), sequence (P14416 whole entry, looked up): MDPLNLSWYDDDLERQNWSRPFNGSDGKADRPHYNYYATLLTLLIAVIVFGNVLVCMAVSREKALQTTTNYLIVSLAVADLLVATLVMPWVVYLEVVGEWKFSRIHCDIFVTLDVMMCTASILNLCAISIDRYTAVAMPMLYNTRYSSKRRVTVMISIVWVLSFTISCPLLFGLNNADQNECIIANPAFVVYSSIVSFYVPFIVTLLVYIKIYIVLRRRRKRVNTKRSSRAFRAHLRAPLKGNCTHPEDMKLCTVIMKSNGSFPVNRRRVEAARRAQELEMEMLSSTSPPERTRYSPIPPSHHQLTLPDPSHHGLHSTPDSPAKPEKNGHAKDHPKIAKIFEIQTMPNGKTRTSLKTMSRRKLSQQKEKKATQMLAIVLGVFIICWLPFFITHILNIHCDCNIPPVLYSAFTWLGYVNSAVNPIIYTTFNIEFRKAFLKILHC

The nature of experiment [9]: p53 small molecule agonists, cell-based qHTS assay with human liver microsomes: qHTS cell viability counter screen (AID 1963579). Further: nearly all actives have a fitted effect of over 45% in size. In a few lines: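 Luminescent CellTiter-Glo read-out, 30 min at room temperature, gauged cytotoxicity in p53RE-bla cells exposed 16 h at 37 C to DMSO-dissolved compounds with metabolic activation by human liver microsomes and NADPH, each 0.5 mg/mL final.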

A short description of experiment [10]: p53 small molecule agonists, cell-based qHTS assay (AID 1963582; active means well fitted activation curve with a large enough effect in the signal ratio in the repeat runs, not every such curve was filed as active; the % refers to the signal ratio; further: potency means the concentration at half of the fitted maximal effect). In outline:
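Agonist activity was scored from beta-lactamase FRET fluorescence in p53RE-bla cells treated 16 h at 37 C with compounds in DMSO, substrate incubation being 2 h at room temperature.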

The target in experiment [11] is 5-hydroxytryptamine receptor 2A (Homo sapiens) (UniProt P28223). The experiment is described as follows: 5-hydroxytryptamine receptor 2A (HTR2A) small molecule antagonists, cell-based qHTS assay (AID 1963586). Further: nearly all actives have a fitted effect of over 45% in size. In a few lines: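 Antagonist-mode intracellular calcium assay: DOI (4 nM) added after 5 min compound pre-incubation at room temperature to dye-loaded HTR2A-CHO cells. Fluorescence followed for 3 min, sampled every second.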
5-hydroxytryptamine receptor 2A (Homo sapiens), sequence (P28223 whole entry, looked up): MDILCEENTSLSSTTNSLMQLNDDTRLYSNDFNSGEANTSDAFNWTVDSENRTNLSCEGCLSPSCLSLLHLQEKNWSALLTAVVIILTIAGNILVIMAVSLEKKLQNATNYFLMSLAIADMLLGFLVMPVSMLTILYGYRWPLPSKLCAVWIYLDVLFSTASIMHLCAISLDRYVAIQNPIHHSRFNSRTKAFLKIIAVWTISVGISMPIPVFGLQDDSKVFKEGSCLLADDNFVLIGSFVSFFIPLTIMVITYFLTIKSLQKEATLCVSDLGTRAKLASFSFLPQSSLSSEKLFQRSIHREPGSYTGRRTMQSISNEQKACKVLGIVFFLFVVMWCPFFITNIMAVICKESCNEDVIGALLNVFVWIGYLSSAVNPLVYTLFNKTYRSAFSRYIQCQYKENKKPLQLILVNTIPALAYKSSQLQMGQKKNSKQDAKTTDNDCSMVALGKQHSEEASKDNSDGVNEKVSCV

Experiment [12] shares this target. The experiment can be described thus: 5-hydroxytryptamine receptor 2A (HTR2A) small molecule agonists, cell-based qHTS assay (AID 1963587). Further: nearly all actives have a fitted effect of over 30% in size. In a few lines:
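Kinetic calcium-flux fluorescence (2 min, 1 sec intervals) after compound addition in agonist mode. HTR2A-CHO cells were cultured 18 h, then dye-loaded 1 h at 37 C.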

In experiment [13] the target is Muscarinic acetylcholine receptor M1 (Homo sapiens) (UniProt P11229). The experiment can be described thus: Cholinergic receptor muscarinic 1 (CHRM1) small molecule antagonists, cell-based qHTS assay (AID 1963588). Further: nearly all actives have a fitted effect of over 40% in size. In outline:
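CHRM1-CHO calcium-flux assay, antagonist mode. Cells were seeded 18 h, dye-loaded 1 h at 37 C and given compound for 5 min at RT, then acetylcholine was added at 50nM. FDSS fluorescence was read 3 min; 15 concentrations, three runs.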

Experiment [14] shares this target. The experiment is described as follows: Cholinergic receptor muscarinic 1 (CHRM1) small molecule agonists, cell-based qHTS assay (AID 1963589). Further: nearly all actives have a fitted effect of over 35% in size. In a few lines:
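Stable CHRM1-CHO cells (human receptor) were incubated 18 h, dye-loaded for 1 h at 37 C and exposed to test compounds for agonist activity, with calcium-dependent fluorescence followed kinetically.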

Experiment [15] can be described thus: cAMP Responsive Elements (CRE) small molecule agonists, cell-based qHTS assay (AID 1963590). In outline: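 FRET-based beta-lactamase readout (LiveBLAzer B/G, 2 h RT) quantified CRE activation in HEK 293T CRE-bla cells after 3 h treatment with DMSO-dissolved compounds.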
Experiment [16] deals with D(2) dopamine receptor (Homo sapiens) (UniProt P14416). The experiment is described as follows: Dopamine D2 receptor (DRD2) small molecule agonists, cell-based qHTS assay (AID 1963594). Further: nearly all actives have a fitted effect of over 35% in size. In outline: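 cAMP accumulation in DRD2-HEK293 cells measured by HTRF after 1 h detection; compounds added 10 min before NKH477 (200nM […]) forskolin-analogue stimulation, 30 min at room temperature, with Ro20-1724 present at 0.1 mM final.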

Experiment [17] can be described thus: p53 small molecule agonists, cell-based qHTS assay with rat liver microsomes: qHTS cell viability counter screen (AID 1963580). Further: nearly all actives have a fitted effect of over 45% in size. In outline: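 HCT-116 p53RE-bla, 4,000 cells/well, 5 h pre-incubation; cpd + rat liver microsomes 0.5 mg/mL + NADPH 0.5 mg/mL (final); 16 h, 37 C; CellTiter-Glo, 30 min RT; luminescence.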
Experiment [18] is described as follows: p53 small molecule agonists, cell-based qHTS assay: qHTS cell viability counter screen (AID 1963581). Further: nearly all actives have a fitted effect of over 45% in size. In outline: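 Compounds are pinned onto HCT-116 p53RE-bla cells and left 16 h at 37 C. Following the reporter FRET read, ATP is quantified by CellTiter-Glo luminescence after 30 min at room temperature.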
A short description of experiment [19]: cAMP Responsive Elements (CRE) small molecule antagonists, cell-based qHTS assay (AID 1963591; active means well fitted inhibition curve with a large enough effect in the signal ratio in the repeat runs, not every such curve was filed as active; the % refers to the signal ratio). In a few lines: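 qHTS in CRE-bla HEK 293T cells: compound in DMSO, then 0.25 uM NKH477 (final), 3 h at 37 °C/5% CO2; beta-lactamase FRET read-out after 2 h substrate incubation.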
The target of experiment [20] is Beta-2 adrenergic receptor (Homo sapiens) (UniProt P07550). The experiment can be described thus: Adrenergic beta2 receptor (ADRB2) small molecule antagonists, cell-based qHTS assay (AID 1963592). Further: series mostly up to about 92 µM; nearly all actives have a fitted effect of over 50% in size. In a few lines: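 Cells (CHO, stable ADRB2 overexpression) incubated 18-20hr at 37C; compounds added from DMSO; agonist mix (1nM isoproterenol, 100uM IBMX, 25uM Ro-20-1724) added; 0.5hr RT; d2-cAMP and anti-cAMP-cryptate added; 1hr RT; 665/615 nm read.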
Beta-2 adrenergic receptor (Homo sapiens), sequence (P07550 whole entry, looked up): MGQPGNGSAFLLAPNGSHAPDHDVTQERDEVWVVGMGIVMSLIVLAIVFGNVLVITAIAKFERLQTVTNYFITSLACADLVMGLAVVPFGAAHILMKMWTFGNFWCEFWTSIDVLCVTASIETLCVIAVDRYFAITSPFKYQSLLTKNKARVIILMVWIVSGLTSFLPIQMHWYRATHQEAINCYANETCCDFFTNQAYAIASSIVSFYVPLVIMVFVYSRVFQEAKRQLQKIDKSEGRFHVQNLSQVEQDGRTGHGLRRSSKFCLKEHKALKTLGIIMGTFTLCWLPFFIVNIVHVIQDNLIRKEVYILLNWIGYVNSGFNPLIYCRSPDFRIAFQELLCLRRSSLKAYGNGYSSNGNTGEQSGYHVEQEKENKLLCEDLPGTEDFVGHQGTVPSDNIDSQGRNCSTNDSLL

Gonadotropin-releasing hormone receptor (Homo sapiens), sequence (P30968 whole entry, looked up): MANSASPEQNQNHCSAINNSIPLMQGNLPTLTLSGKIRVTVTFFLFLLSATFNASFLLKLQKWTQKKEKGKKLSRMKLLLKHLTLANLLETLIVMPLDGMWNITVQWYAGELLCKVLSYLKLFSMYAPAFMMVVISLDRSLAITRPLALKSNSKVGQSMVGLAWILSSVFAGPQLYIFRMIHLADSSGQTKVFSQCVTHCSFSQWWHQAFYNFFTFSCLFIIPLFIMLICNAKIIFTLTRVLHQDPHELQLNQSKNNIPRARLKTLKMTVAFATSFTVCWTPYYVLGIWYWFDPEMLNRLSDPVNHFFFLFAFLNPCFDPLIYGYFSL
Muscarinic acetylcholine receptor M1 (Homo sapiens), sequence (P11229 whole entry, looked up): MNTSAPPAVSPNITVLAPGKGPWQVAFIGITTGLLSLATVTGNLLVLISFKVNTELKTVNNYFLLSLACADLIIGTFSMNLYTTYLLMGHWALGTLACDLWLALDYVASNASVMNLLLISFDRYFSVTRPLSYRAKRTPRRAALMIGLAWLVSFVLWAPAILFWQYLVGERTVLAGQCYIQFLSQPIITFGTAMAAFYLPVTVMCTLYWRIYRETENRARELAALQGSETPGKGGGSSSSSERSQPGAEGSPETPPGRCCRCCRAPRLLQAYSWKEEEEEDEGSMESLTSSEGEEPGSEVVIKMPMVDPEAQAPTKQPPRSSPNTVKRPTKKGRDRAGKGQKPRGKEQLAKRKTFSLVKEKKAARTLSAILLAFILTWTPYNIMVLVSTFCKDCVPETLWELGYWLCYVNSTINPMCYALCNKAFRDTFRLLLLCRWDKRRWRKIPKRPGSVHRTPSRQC
KiSS-1 receptor (Homo sapiens), sequence (Q969F8 whole entry, looked up): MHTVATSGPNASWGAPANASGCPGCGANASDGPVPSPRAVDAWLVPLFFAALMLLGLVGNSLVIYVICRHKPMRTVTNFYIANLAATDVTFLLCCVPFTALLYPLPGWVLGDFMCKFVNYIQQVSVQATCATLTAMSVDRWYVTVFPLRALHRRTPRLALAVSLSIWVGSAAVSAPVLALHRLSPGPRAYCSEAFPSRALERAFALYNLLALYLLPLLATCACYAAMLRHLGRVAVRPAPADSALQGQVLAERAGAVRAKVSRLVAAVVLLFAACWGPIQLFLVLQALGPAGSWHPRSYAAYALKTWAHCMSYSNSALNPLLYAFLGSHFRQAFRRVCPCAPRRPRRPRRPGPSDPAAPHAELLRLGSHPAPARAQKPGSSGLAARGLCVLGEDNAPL

Turning to `CC[C@]1(O)C[C@H]2CN(CCc3c([nH]c4ccccc34)[C@@](C(=O)OC)(c3cc4c(cc3OC)N(C=O)[C@H]3[C@@](O)(C(=O)OC)[C@H](OC(C)=O)[C@]5(CC)C=CCN6CC[C@]43[C@@H]65)C2)C1`, the Potency entry in experiment [1], in experiment [3], in [4], in experiment [5], in experiment [6] and in [7] was “inactive” each time. The Potency entry in [8] was “inactive”. Besides, the Potency in experiment [2] is 596 nM (active).
Regarding `COc1ccc(NC(=O)CC(C)=O)cc1`, the Potency result in [1], in experiment [2], in [3], in experiment [4], in experiment [5] and in experiment [9] was “inactive” throughout. The Potency entry in experiment [10], in experiment [11], in [12], in [13], in [14] and in [15] was “inactive” throughout. Besides, the Potency result in [7], in [16] and in [8] was “inactive” in each case.
For the compound `CCCCOC(=O)c1ccccc1`, the Potency entry in experiment [1], in [2], in [3], in experiment [4], in [5] and in [6] was “inactive” each time. In addition, the Potency entry in experiment [9], in experiment [17], in experiment [18], in experiment [10], in [11] and in [12] was “inactive” in each case. In addition, the Potency result in experiment [13], in experiment [14], in experiment [15], in [19], in [20] and in experiment [7] was “inactive” each time. For the same compound, the Potency result in experiment [16] and in experiment [8] was “inactive” each time.
On to `COc1nccnc1CC(C)C`, for which the Potency result in experiment [1], in experiment [2], in experiment [3], in [4], in experiment [5] and in experiment [9] was “inactive” in each case. Further, the Potency entry in experiment [17], in [10], in experiment [11], in experiment [12], in experiment [14] and in experiment [15] was “inactive” each time. For the same compound, the Potency result in [19], in experiment [20], in [16] and in [8] was “inactive” in each case.
Take `CC(S)C(C)S` (stereo not drawn): the Potency result in experiment [1], in experiment [2], in experiment [3], in experiment [4], in experiment [5] and in experiment [6] was “inactive” each time. The Potency result in [9], in [17], in [18], in experiment [10], in experiment [11] and in [12] was “inactive” each time. In addition, the Potency entry in experiment [13], in experiment [14], in experiment [15], in [19], in experiment [20] and in experiment [7] was “inactive” throughout. Besides, the Potency result in [16] and in experiment [8] was “inactive” in each case.
As for `CC1=CCCC(C)(C)C12CCC(C)O2` (stereo not drawn), the Potency entry in [1], in experiment [2], in experiment [3], in [4], in experiment [5] and in [9] was “inactive” throughout. The Potency entry in [17], in experiment [18], in experiment [10], in [13], in [14] and in [15] was “inactive” each time. In addition, the Potency entry in experiment [19], in [20] and in experiment [16] was “inactive” in each case.
In the case of `CCO[Si](CC(C)C)(OCC)OCC`, the Potency result in experiment [1], in experiment [2], in experiment [3], in [4], in [5] and in experiment [9] was “inactive” in each case. The Potency result in experiment [17], in experiment [18], in experiment [11], in experiment [12], in experiment [13] and in [14] was “inactive” in each case. The Potency entry in [15], in experiment [19], in [20] and in experiment [16] was “inactive” in each case.
On to `CCCCCCNC(=O)n1cc(F)c(=O)[nH]c1=O`, for which the Potency result in [1], in experiment [2], in experiment [3], in [4], in [5] and in experiment [9] was “inactive” in each case. Also, the Potency entry in experiment [17], in [19], in experiment [20], in experiment [7], in [16] and in experiment [8] was “inactive” throughout. Also, the Potency in experiment [10] was 5000 nM (active).
